Bioassay records: PubChem, University of Kansas High Throughput Screening Laboratory
mHTT CaM bind = inhibitors of human mutant huntingtin-calmodulin interaction; P42858; AlphaScreen His-mHTT/GST-CaM binding, luminescence; inhibition, % at 15 µM; 3.6% of 190,000 active; AID 1671202;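 also: 0% = both proteins with DMSO and 100% = one protein alone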
Pf apPOL block = Pf-apPOL DNA polymerase inhibition; Recombinant Pf-apPOL, molecular beacon fluorescence, 1.5 h; inhibition, % at 10 µM; 0.25% of 210,000 active
Starred values were filed as active, the others as inactive; i = inactive; / = not tested or not shown; ! = repeats disagree. Compounds with a hit are over-represented: about 3.5% of the library has one in this group of screens. Rule as the data show it: active = inhibition above about 50%; inactive = the rest.

SMILES	mHTT CaM bind	Pf apPOL block
COCCC1CCN(C(=O)c2ccccc2OC)CC1	-3	-2
O=C(C1CCN(c2nnc(-c3ccccc3)o2)CC1)N1CCCCC1	-2	-7
O=[N+]([O-])c1cc(CN2CCOCC2)c2cccnc2c1O	100*	-60
O=C1C(=O)N(Cc2ccccc2Cl)c2ccc(Br)cc21	86*	-2
Oc1c(CN2CCN(Cc3ccc4cccnc4c3O)CC2)ccc2cccnc12	100*	-11
O=C1C(NS(=O)(=O)c2ccccc2)=CC(=NS(=O)(=O)c2ccc(F)cc2)c2ccccc21	5	-5
COC(=O)[C@H](C(C)C)N(CCCc1cn(Cc2ccc(C)cc2)nn1)S(=O)(=O)c1ccccc1Br	93*	-1
Clc1ccc(CN2CCc3nc(N4CCN(c5ccccc5)CC4)ncc3C2)cc1	41	3
COc1ccccc1Nc1nc(-c2c(C)nc3cc(C)ccn23)cs1	76*	-1
NNC(=S)Nc1ccc(F)cc1F	/	-2
Cc1cccc(N2CCN(C(=O)C3CCN(c4cncnc4N(C)C)CC3)CC2)c1C	52*	2
CCOC(=O)CCCN1C(=O)C(=Cc2ccc3c(c2)OCO3)SC1=S	14	-6
Cc1ccc(SC(=O)c2cc(C)on2)cc1	/	-6
Cn1c(COc2ccccc2)nn(CN2CCC3(CC2)OCCO3)c1=S	-8	/
Cc1ccc(S(=O)(=O)N=C(Nc2ccccn2)c2ccccc2)cc1	-1	4
CCOc1ccc(-n2ccn3cc(-c4cccc(Cl)c4)nc3c2=O)cc1	-4	0
COc1ccc(OC)c(NC(=O)c2c(NC(=O)CNCc3ccco3)sc3c2CCC3)c1	3	-1
CCc1cc(C(=O)c2ccc(OC)cc2)c(NC(=O)c2nccnc2C(=O)O)s1	/	-28
COc1ccccc1NC(=O)CN(c1ccccc1C)S(=O)(=O)c1ccc(C)cc1	-1	-2
O=C(NCc1ccccc1F)C1c2ccccc2CCN1C(=O)c1ccccc1 (stereo unspecified)	-2	-5
CCN1CCN(CC(=O)N2CCc3ccccc32)C(=O)C1=O	1	1
COc1ccc(C2NC(=O)NC(C)=C2C(=O)Nc2ccc(C)c(Cl)c2)cc1OC (stereo unspecified)	54*	0
Oc1c(C=NCCc2ccccc2)[nH]c2ccc(Br)c(Cl)c12	86*	-1
CCC(Cc1ccccc1)NC(=O)C1CCN(S(=O)(=O)c2c(C)n[nH]c2C)CC1 (stereo unspecified)	0	-6
Cc1cccc2c(=O)cc(C)n(CC(=O)Nc3ccc(Br)cc3)c12	4	-3
SMILES	mHTT CaM bind	Pf apPOL block
CCN1C=C(Cc2ccccc2C)C2=C(C1)C(c1ccccc1C)C(C#N)=C(N)O2 (stereo unspecified)	64*	-5
S=c1[nH]nc(-c2ccco2)n1/N=C/C=C/c1ccco1	i	/
CC1=NN(c2ccccc2)C(=O)/C1=C/c1cc(Cl)c(O)c(Cl)c1	64*	-9
O=C(CCN1C(=O)c2ccccc2C1=O)CN1CCC(Cn2cnc3ccccc32)CC1	-1	4
CCCC1=NN(c2ccc([N+](=O)[O-])cc2)C(=O)/C1=C/c1ccc(N(C)C)cc1	38	40
CC(=O)N1CCN(c2nc3c(s2)CC(C(=O)Nc2ccccc2)CC3)CC1 (stereo unspecified)	28	-1
CC(=O)N1CCc2sc(C(=O)NCc3cccc(Cl)c3)cc2C1	5	-4
CCOc1ccc2nc(C)cc(Nc3ccc(OCc4ccccc4Cl)cc3)c2c1	98*	-2
O=C(NC(Nc1cccc([N+](=O)[O-])c1)C(Cl)(Cl)Cl)c1ccccc1[N+](=O)[O-] (stereo unspecified)	14	-3
Cc1ccc(-n2nc(C)c3c2OC(N)=C(C#N)C3c2ccccc2[N+](=O)[O-])cc1 (stereo unspecified)	9	-3
Cc1ccc(C(=O)N2CCN(c3cccc(Cl)c3)CC2)cc1	23	-6
O=C(c1ccsc1)N1CC(c2nc(-c3cccc(Cl)c3)no2)C1	-4	1
O=C(Nc1ccccc1C(=O)Nc1cccnc1)c1ccccc1	-3	51*!
NNc1nccc(Nc2ccccc2C(=O)O)n1	100*	-4
N=c1oc2c(Cl)cc(Cl)cc2cc1C(N)=O	91*	-2
CC(=O)Nc1ccc(S(=O)(=O)N2CCN(c3ccccc3F)CC2)cc1	3	-12
CN1CCN(Cc2ccc(-c3cccc([N+](=O)[O-])c3)o2)CC1	4	-22
O=C(CCCn1cccc1)Nc1ccc2c(c1)OCCO2	7	78*
